Eleven compounds from PubChem BioAssay (NCATS) can be followed below.

A short description of experiment [1]: Cellular Toxicity (caspase-3) Hek293 (AID 664).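 Also: cells exposed to compound for 16 h at 37 °C before readout.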 As to conditions: HEK293 caspase-3 activation, DMSO = 0%, 100 µM tamoxifen = 100%; at 92.2 µM (top of the series). The procedure, abridged: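 Cells plated, 5 hr at 37 °C; compounds added; 16 hr at 37 °C; Caspase-Glo 3/7 reagent, 20 min RT; luminescence read. Activation expressed relative to DMSO and 100 uM tamoxifen, AC50 by Hill model.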

Experiment [2] is described as follows: Cell Viability - LYMP2-005 (AID 967). Also: potency is read from the fitted curve at half-maximal effect. The procedure, abridged:
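Luciferase-based ATP quantitation served as the viability measure in human lymphoblastoid LYMP2-005 cells exposed to test compounds for 24 h at 37 C in complete culture medium. Potency (AC50) was obtained by fitting concentration-response curves with the Hill equation.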

Experiment [3] is described as follows: Cell Viability - LYMP2-023 (AID 975). Also: nearly all actives have a fitted effect of over 55% in size. Also: potency is read from the fitted curve at half-maximal effect. The procedure, abridged:
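2500 cells/well, 5 hr 37 C; cpd 24 hr 37 C; CellTiter-Glo, 30 min RT; luminescence. qHTS conc-response, Hill fit -> AC50. Pos ctrl tetraoctylammonium bromide.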

The nature of experiment [4]: Cell Viability - LYMP1-002 - Assay at 24 hr (AID 993). Also: potency is read from the fitted curve at half-maximal effect. A digest of the protocol:
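Cells plated 2500/well, 5 hr 37 C; compounds added, 24 hr 37 C; CellTiter-Glo added, 30 min RT; luminescence read. Tetraoctylammonium bromide positive control. Hill-equation AC50.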

Experiment [5] can be described thus: Cell Viability - LYMP1-002 - Assay at 40 hr (AID 994). Also: nearly all actives have a fitted effect of over 60% in size. Also: potency is read from the fitted curve at half-maximal effect. A digest of the protocol: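 Luminescent ATP signal served as the viability readout, with decreases taken as toxicity. Cells were treated with compounds across a concentration range for 40 hours at 37 C, and AC50 values came from standard Hill modeling.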
Experiment [6] in a line: Cell Viability - LYMP1-003 - Assay at 40 hr (AID 964). Also: nearly all actives have a fitted effect of over 60% in size. Also: potency is read from the fitted curve at half-maximal effect. The procedure, abridged: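 Cells were seeded at 2500 per well and incubated 5 hr at 37 C. Compounds were added across a concentration series and left 40 hr at 37 C. CellTiter-Glo was added for 30 min at room temperature before luminescence reading.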
Experiment [7] can be described thus: Cell Viability - LYMP2-011 (AID 969). Also: nearly all actives have a fitted effect of over 60% in size. Also: potency is read from the fitted curve at half-maximal effect. The procedure, abridged:
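2500 cells/well, 5 hr 37 C; compound added, 24 hr 37 C; CellTiter-Glo 30 min RT; luminescence. qHTS concentration-response, Hill-equation AC50. Tetraoctylammonium bromide positive control.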

The test system of the next experiment is 3D7. The experiment is described as follows: qHTS profiling for inhibitors of Plasmodium falciparum proliferation (AID 504749). Also: nearly all actives have a fitted effect of over 60% in size. Also: potency is read from the fitted curve at half-maximal effect. Conditions: P. falciparum in erythrocytes, SYBR Green DNA, 72 h; series mostly up to 28.7 µM. The procedure, abridged: (§1)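 P. falciparum-infected erythrocytes (0.3% parasitemia, 2.5% hematocrit) incubated with compound 72 h at 37 C, 5% CO2. Parasite DNA detected by SYBR Green after lysis, overnight at room temperature; normalised to 0.29 uM artemisinin and DMSO.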
A general note: In qHTS, concentration-response curves come from the screen itself.

A further experiment has as its system C2A. Described as above. As to conditions: P. falciparum in erythrocytes, SYBR Green DNA, 72 h; series mostly up to 28.7 µM. The procedure, abridged:
as §1

The subject of another experiment is CP191. Described as above. As to conditions: P. falciparum in erythrocytes, SYBR Green DNA, 72 h; series mostly up to 28.7 µM. The procedure, abridged: as §1
A further experiment deals with CP192. The experiment is described as above. As to conditions: P. falciparum in erythrocytes, SYBR Green DNA, 72 h; series mostly up to 28.7 µM. The procedure, abridged:
as §1

The test system of a further experiment is CP201. The experiment is described as above. Conditions: P. falciparum in erythrocytes, SYBR Green DNA, 72 h; series mostly up to 28.7 µM. The procedure, abridged:
as §1

The subject of the next experiment is CP211. Described as above. Conditions: P. falciparum in erythrocytes, SYBR Green DNA, 72 h; series mostly up to 28.7 µM. The procedure, abridged:
as §1

The subject of a further experiment is CP215. The experiment is described as above. Conditions: P. falciparum in erythrocytes, SYBR Green DNA, 72 h; series mostly up to 28.7 µM. A digest of the protocol: as §1
Another experiment concerns CP262. The description is as above. Conditions: P. falciparum in erythrocytes, SYBR Green DNA, 72 h; series mostly up to 28.7 µM. A digest of the protocol:
as §1

Another experiment concerns CP268. Described as above. As to conditions: P. falciparum in erythrocytes, SYBR Green DNA, 72 h; series mostly up to 28.7 µM. A digest of the protocol: as §1
The test system of a further experiment is CP269. The experiment is described as above. As to conditions: P. falciparum in erythrocytes, SYBR Green DNA, 72 h; series mostly up to 28.7 µM. The procedure, abridged: as §1
For the next experiment, the system named is CP286. The experiment is described as above. As to conditions: P. falciparum in erythrocytes, SYBR Green DNA, 72 h; series mostly up to 28.7 µM. The procedure, abridged:
as §1

Another experiment has as its system CP315. The description is as above. Conditions: P. falciparum in erythrocytes, SYBR Green DNA, 72 h; series mostly up to 28.7 µM. A digest of the protocol:
as §1

A further experiment has as its system HB3. The description is as above. Conditions: P. falciparum in erythrocytes, SYBR Green DNA, 72 h; series mostly up to 28.7 µM. A digest of the protocol: as §1

Each structure is given as a SMILES string. A number with no mark means an inactive call. Records with an inconclusive call do not appear. The source made the active and inactive calls. Calls follow the shape of the dose curve; as a rule, active = well fitted curve in the direction sought with a large enough effect; inconclusive = small, poorly fitted or top-dose-only effect, or another doubt; inactive = no such curve, though single readings can be large; an effect the other way counts as inactive or inconclusive.

In the case of `CC(=O)[O-].CC(=O)[O-].O.O.[Cd+2]`, in experiment [1], the caspase-3 activation was 4.76%. For the same compound, the Potency in [2] is 31.6 µM (active). Besides, the Potency entry in experiment [3], in experiment [4] and in experiment [5] was “inactive” each time.
As for `O=C(O)C1C(C(=O)O)C2(Cl)C(Cl)=C(Cl)C1(Cl)C2(Cl)Cl` (centres undefined), the caspase-3 activation in experiment [1] was 1.7%. Also, the Potency entry in [6], in experiment [2], in [7], in [3], in experiment [4] and in [5] was “inactive” in each case.
Take `Nc1ccccc1C(=O)OCCc1ccccc1`: the caspase-3 activation in [1] was -6.67%. Moreover, the Potency entry in experiment [6], in experiment [2], in experiment [7], in experiment [3], in experiment [4] and in experiment [5] was “inactive” throughout.
Turning to `O=[N+]([O-])C(Br)Br`, the caspase-3 activation in experiment [1] is -9.23%. The Potency result in [6], in experiment [4] and in experiment [5] was “inactive” in each case. The Potency is 25.1 µM (active) in experiment [2], 12.6 µM (active) in [7] and 12.6 µM (active) in experiment [3].
On to `Clc1ccc(C(c2ccc(Cl)cc2)C(Cl)Cl)cc1`, for which the caspase-3 activation in [1] is 127% (active). In addition, the Potency in experiment [6] was 79.4 µM (active); in experiment [5] it was 50.1 µM (active). Besides, the Potency entry in experiment [2], in [7] and in experiment [3] was “inactive” in each case.
Turning to `CC(C)CC(C)Nc1ccc(Nc2ccccc2)cc1` (centres undefined), the caspase-3 activation in experiment [1] is 12.2%. Besides, the Potency in experiment [6] was 31.6 µM (active); in [2], 31.6 µM (active); in experiment [7], 50.1 µM (active); in [3], 50.1 µM (active); in [4] it was 39.8 µM (active); in experiment [5] it was 31.6 µM (active).
Take `CC1(C)[C@@H](C=C(Cl)Cl)[C@@H]1C(=O)OCc1c(F)c(F)cc(F)c1F`: the Potency entry with 3D7, in the experiment with C2A, in the experiment with CP191, with CP192, with CP201 and in the experiment with CP211 was “inactive” each time. Besides, the Potency entry in the experiment with CP215, in the experiment with CP262, with CP268, in the experiment with CP269, in the experiment with CP286 and in the experiment on CP315 was “inactive” each time. For the same compound, the Potency entry in the experiment with HB3 was “inactive”.
As to `CCCCCC(O)C1C(=O)OC(C)C(O)\C=C/C=C\C=C/C=C\C=C(\C)C(O)C(O)C(O)CC(O)CC(O)CC(O)CC(O)CC1O` (centres undefined), the Potency entry in the experiment with 3D7, in the experiment on C2A, with CP191, in the experiment with CP192, in the experiment on CP201 and with CP211 was “inactive” throughout. Besides, the Potency entry in the experiment on CP215, with CP262, with CP268, in the experiment on CP269, with CP286 and in the experiment on CP315 was “inactive” in each case. The Potency entry with HB3 was “inactive”.
Take `C[C@@H]1CC[C@H]2[C@@H](C)C(=O)O[C@@H]3OC4(C)CC[C@@H]1C32OO4` (some centres undefined): the Potency is 0.0079 µM (active) in the experiment with 3D7; 0.0112 µM (active) with C2A; 0.0071 µM (active) in the experiment with CP191; 0.0169 µM (active) in the experiment on CP192; 0.0301 µM (active) with CP201; 0.0169 µM (active) with CP211. The Potency in the experiment with CP215 is 0.0135 µM (active); in the experiment on CP262, 0.0135 µM (active); in the experiment with CP268, 0.0135 µM (active); in the experiment with CP269, 0.0107 µM (active); with CP286 it was 0.0071 µM (active); with CP315, 0.0239 µM (active). Moreover, the Potency with HB3 was 0.0089 µM (active).
With `Cc1ccc2c(c1)[C@@H]1CN(C)CC[C@H]1N2`, the Potency entry in the experiment with 3D7, in the experiment on C2A, with CP191, in the experiment with CP192, with CP201 and in the experiment on CP211 was “inactive” throughout. The Potency result in the experiment on CP215, with CP262, in the experiment on CP268, with CP269, in the experiment with CP286 and in the experiment with CP315 was “inactive” in each case. Also, the Potency entry with HB3 is “inactive”.
With `CC1(C)S[C@@H]2[C@H](N)C(=O)N2C1C(=O)O` (some centres undefined), the Potency entry in the experiment on 3D7, in the experiment with C2A, in the experiment with CP191, in the experiment on CP192, in the experiment with CP201 and in the experiment on CP211 was “inactive” in each case. Also, the Potency entry in the experiment on CP215, in the experiment with CP262, with CP268, with CP269, with CP286 and with CP315 was “inactive” throughout. Further, the Potency result in the experiment with HB3 is “inactive”.
